Data on seven compounds can be found in PubChem BioAssay (Tox21).

The structures appear in SMILES notation. Unmarked numbers belong to inactive results. Results filed as inconclusive are left out. Activity calls are given as the source filed them. Unless noted, calls follow the shape of the full dose curve.

The nature of experiment [1]: Nuclear factor erythroid 2-related factor 2/antioxidant responsive element (Nrf2/ARE) small molecule agonists: qHTS cell viability counter screen in human keratinocytes (AID 1919968; active = well fitted curve in the direction sought with a large enough effect in the repeat runs; an effect the other way counts as inactive or inconclusive; also: nearly all actives have a fitted effect of over 55% in size). Summed up:
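Measured as CellTiter-Fluor fluorescence, this readout tracks cytotoxicity in the same wells as the ARE-luciferase screen. HaCaT reporter cells (1,500/well) received compounds after a 5 h pre-incubation and were exposed for 23 h.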
(qHTS replaces the single test concentration by a dilution series.)

Experiment [2] in a line: Nuclear factor erythroid 2-related factor 2/antioxidant responsive element (Nrf2/ARE) small molecule agonists: luciferase reporter gene qHTS assay in human keratinocytes (AID 1919969). Also: nearly all actives have a fitted effect of over 35% in size. Background: A reporter such as luciferase makes a cellular process visible.
Experiment [3] concerns the target Gonadotropin-releasing hormone receptor (Homo sapiens) (UniProt P30968). The experiment can be described thus: Human gonadotropin-releasing hormone receptor (GnRHR) small molecule agonists, calcium flux assay in GnRHR-HEK293 cells (AID 1920063). Also: nearly all actives have a fitted effect of over 35% in size. Summed up:
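Fluorescence kinetics (480 nm excitation, 540 nm emission; 3 min, 1 s steps) report calcium mobilisation in human GnRHR-HEK293 cells in agonist mode. Dye incubation: 1 h, 37 C.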

Experiment [4] addresses KiSS-1 receptor (Homo sapiens) (UniProt Q969F8). The experiment can be described thus: Human kisspeptin (KISS1R) small molecule agonists, calcium flux assay in KISS1R-HEK293 cells (AID 1920064; active = well fitted curve in the direction sought with a large enough effect in the repeat runs; an effect the other way counts as inactive or inconclusive). Summed up:
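Measures KISS1R agonism through calcium-sensitive dye fluorescence in stably transfected HEK293 cells, read for 3 min after pin-tool compound delivery; 15-point titrations in triplicate.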
On the technique in general: Calcium flux is commonly read through the fluorescence of an indicator in the cells.

The nature of experiment [5]: G protein-coupled receptor (GPCR) small molecule agonists, calcium flux assay: HEK293 wild type cell line counter screen (AID 1920065). Summed up:
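Readout: fluorescence at 480 nm excitation/540 nm emission, sampled at 1 s intervals for 3 min. Cells had been cultured 18 h, then dye-loaded 1 h at 37 C before compound or ATP addition.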

Experiment [6] in a line: p53 small molecule agonists, cell-based qHTS assay with human liver microsomes: qHTS cell viability counter screen (AID 1963579). Also: nearly all actives have a fitted effect of over 45% in size. The method, boiled down: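 HLM-supplemented (0.5 mg/mL final) and NADPH-supplemented (0.5 mg/mL final) p53RE-bla cultures, 4,000 cells per well, were dosed with compounds in DMSO for 16 h at 37 C; luminescent ATP detection (CellTiter-Glo, 30 min, room temperature) quantified surviving cells.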

The nature of experiment [7]: p53 small molecule agonists, cell-based qHTS assay with rat liver microsomes: qHTS cell viability counter screen (AID 1963580). Also: nearly all actives have a fitted effect of over 45% in size. The method, boiled down:
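Viability is assessed in parallel with the p53 reporter read: HCT-116 p53RE-bla cells receive compounds plus rat microsomes and NADPH (0.5 mg/mL final apiece), incubate 16 h at 37 C, and then CellTiter-Glo luminescence is recorded.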

Experiment [8] is described as follows: p53 small molecule agonists, cell-based qHTS assay: qHTS cell viability counter screen (AID 1963581). Also: nearly all actives have a fitted effect of over 45% in size. The method, boiled down: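 In the same plates used for the p53 bla reporter, HCT-116 cells given compounds for 16 h at 37 C received CellTiter-Glo; luminescence was recorded 30 min later at room temperature.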
In experiment [9] the target is 5-hydroxytryptamine receptor 2A (Homo sapiens) (UniProt P28223). The experiment can be described thus: 5-hydroxytryptamine receptor 2A (HTR2A) small molecule antagonists, cell-based qHTS assay (AID 1963586). Also: nearly all actives have a fitted effect of over 45% in size. Summed up:
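Antagonist-mode intracellular calcium assay: DOI (4 nM) added after 5 min compound pre-incubation at room temperature to dye-loaded HTR2A-CHO cells. Fluorescence followed for 3 min, sampled every second.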

The target is the same in experiment [10]. The experiment can be described thus: 5-hydroxytryptamine receptor 2A (HTR2A) small molecule agonists, cell-based qHTS assay (AID 1963587). Also: nearly all actives have a fitted effect of over 30% in size. The method, boiled down:
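CHO cells stably expressing human HTR2A, plated 18 h, loaded with calcium dye 1 h at 37 C. Agonist mode: compounds added and intracellular calcium fluorescence recorded kinetically for 2 min at 1 sec intervals.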

The target of experiment [11] is Muscarinic acetylcholine receptor M1 (Homo sapiens) (UniProt P11229). As to the kind of experiment: Cholinergic receptor muscarinic 1 (CHRM1) small molecule antagonists, cell-based qHTS assay (AID 1963588). Also: nearly all actives have a fitted effect of over 40% in size. The method, boiled down: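 CHRM1-CHO calcium-flux assay, antagonist mode. Cells were seeded 18 h, dye-loaded 1 h at 37 C and given compound for 5 min at RT, then acetylcholine was added at 50nM. FDSS fluorescence was read 3 min; 15 concentrations, three runs.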
Muscarinic acetylcholine receptor M1 (Homo sapiens), sequence (P11229 whole entry, looked up): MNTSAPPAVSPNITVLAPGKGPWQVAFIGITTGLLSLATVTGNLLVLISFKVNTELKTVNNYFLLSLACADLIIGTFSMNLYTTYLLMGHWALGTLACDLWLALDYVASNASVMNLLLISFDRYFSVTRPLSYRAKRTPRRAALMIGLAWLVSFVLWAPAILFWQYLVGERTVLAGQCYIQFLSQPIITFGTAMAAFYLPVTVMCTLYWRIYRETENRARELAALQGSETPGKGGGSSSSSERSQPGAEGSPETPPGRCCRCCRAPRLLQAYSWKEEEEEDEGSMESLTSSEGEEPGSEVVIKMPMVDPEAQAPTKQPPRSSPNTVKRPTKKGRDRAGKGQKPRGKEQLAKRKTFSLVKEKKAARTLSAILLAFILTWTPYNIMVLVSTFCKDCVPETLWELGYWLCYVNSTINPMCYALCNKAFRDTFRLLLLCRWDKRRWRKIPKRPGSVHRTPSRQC

Experiment [12] has the same target. The experiment can be described thus: Cholinergic receptor muscarinic 1 (CHRM1) small molecule agonists, cell-based qHTS assay (AID 1963589). Also: nearly all actives have a fitted effect of over 35% in size. The method, boiled down: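 Each compound was tested at 15 concentrations across three independent runs on dye-loaded CHO cells stably expressing human CHRM1, reading intracellular calcium fluorescence kinetically at 1 sec intervals.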

Experiment [13] can be described thus: cAMP Responsive Elements (CRE) small molecule agonists, cell-based qHTS assay (AID 1963590). Summed up:
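Cell line: CRE-bla HEK 293T; medium DMEM/10% dialyzed FBS/0.1 mM NEAA/1 mM pyruvate/25 mM HEPES; 3 h compound exposure; beta-lactamase FRET readout after 2 h substrate loading at RT.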

A short description of experiment [14]: cAMP Responsive Elements (CRE) small molecule antagonists, cell-based qHTS assay (AID 1963591; active = well fitted inhibition curve with a large enough effect in the signal ratio in the repeat runs, not every such curve was filed as active; the % refers to the signal ratio). Summed up:
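Inhibition of NKH477-driven (0.25 uM final) CRE-beta-lactamase signal in HEK293T cells, 3 h compound exposure at 37 °C, detected by FRET substrate fluorescence.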

For experiment [15], the target named is Beta-2 adrenergic receptor (Homo sapiens) (UniProt P07550). The experiment can be described thus: Adrenergic beta2 receptor (ADRB2) small molecule antagonists, cell-based qHTS assay (AID 1963592). Also: nearly all actives have a fitted effect of over 50% in size. Also: potency is read from the fitted curve at half-maximal effect. Summed up: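 Cells (CHO, stable ADRB2 overexpression) incubated 18-20hr at 37C; compounds added from DMSO; agonist mix (1nM isoproterenol, 100uM IBMX, 25uM Ro-20-1724) added; 0.5hr RT; d2-cAMP and anti-cAMP-cryptate added; 1hr RT; 665/615 nm read.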
Beta-2 adrenergic receptor (Homo sapiens), sequence (P07550 whole entry, looked up): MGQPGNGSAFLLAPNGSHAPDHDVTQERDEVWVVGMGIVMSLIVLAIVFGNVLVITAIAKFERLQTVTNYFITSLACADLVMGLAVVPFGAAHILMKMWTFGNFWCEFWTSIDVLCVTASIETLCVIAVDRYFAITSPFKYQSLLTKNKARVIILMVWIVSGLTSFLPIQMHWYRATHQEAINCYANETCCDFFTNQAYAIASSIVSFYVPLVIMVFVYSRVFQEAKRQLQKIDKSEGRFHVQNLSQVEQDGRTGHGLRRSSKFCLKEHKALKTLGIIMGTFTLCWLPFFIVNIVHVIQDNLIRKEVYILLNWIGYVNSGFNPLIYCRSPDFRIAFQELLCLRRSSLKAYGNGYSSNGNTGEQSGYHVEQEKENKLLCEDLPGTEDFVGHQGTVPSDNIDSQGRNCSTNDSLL

Experiment [16] has the same target. The experiment can be described thus: Adrenergic beta2 receptor (ADRB2) small molecule agonists, cell-based qHTS assay (AID 1963593).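 Also: CHO cells stably overexpressing human ADRB2.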 Summed up: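 CHO cells stably over-expressing ADRB2 were plated overnight at 37C, then dosed with compounds plus a stimulation mix containing 100uM IBMX and 25uM Ro-20-1724 for 0.5hr at room temperature. cAMP was measured by HTRF competition, 1hr.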

For experiment [17], the target named is D(2) dopamine receptor (Homo sapiens) (UniProt P14416). As to the kind of experiment: Dopamine D2 receptor (DRD2) small molecule agonists, cell-based qHTS assay (AID 1963594). Also: nearly all actives have a fitted effect of over 35% in size. Summed up: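 HEK293 cells stably expressing human DRD2, pre-treated with PDE inhibitor Ro20-1724 (0.1 mM final) and compound 10 min at room temperature, then stimulated with NKH477 (200nM […]) for 30 min. cAMP read by HTRF (665/620 nm).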
D(2) dopamine receptor (Homo sapiens), sequence (P14416 whole entry, looked up): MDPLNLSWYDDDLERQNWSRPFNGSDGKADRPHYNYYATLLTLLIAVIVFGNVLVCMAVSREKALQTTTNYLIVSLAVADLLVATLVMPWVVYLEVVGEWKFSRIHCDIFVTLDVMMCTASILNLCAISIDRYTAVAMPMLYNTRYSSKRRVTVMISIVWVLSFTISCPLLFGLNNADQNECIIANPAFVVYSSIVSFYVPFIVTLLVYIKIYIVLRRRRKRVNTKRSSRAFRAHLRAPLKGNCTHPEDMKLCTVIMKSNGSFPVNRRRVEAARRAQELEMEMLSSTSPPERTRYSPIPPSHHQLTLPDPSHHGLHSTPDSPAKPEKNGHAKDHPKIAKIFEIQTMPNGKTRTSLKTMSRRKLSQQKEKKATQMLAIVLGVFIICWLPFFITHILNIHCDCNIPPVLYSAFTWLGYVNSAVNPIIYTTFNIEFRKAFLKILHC

For experiment [18] the target is unchanged. As to the kind of experiment: Dopamine D2 receptor (DRD2) small molecule antagonists, cell-based qHTS assay (AID 1963595; active = well fitted inhibition curve with a large enough effect in the signal ratio in the repeat runs, with a control signal flat; the % refers to the signal ratio). Summed up: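 HEK293 cells stably expressing DRD2 were preincubated with 0.1 mM Ro20-1724, then with compound for 10 min at room temperature. Cells were stimulated with 200 nM NKH477 plus 12 nM quinpirole for 30 min, and cAMP was read by HTRF.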

KiSS-1 receptor (Homo sapiens), sequence (Q969F8 whole entry, looked up): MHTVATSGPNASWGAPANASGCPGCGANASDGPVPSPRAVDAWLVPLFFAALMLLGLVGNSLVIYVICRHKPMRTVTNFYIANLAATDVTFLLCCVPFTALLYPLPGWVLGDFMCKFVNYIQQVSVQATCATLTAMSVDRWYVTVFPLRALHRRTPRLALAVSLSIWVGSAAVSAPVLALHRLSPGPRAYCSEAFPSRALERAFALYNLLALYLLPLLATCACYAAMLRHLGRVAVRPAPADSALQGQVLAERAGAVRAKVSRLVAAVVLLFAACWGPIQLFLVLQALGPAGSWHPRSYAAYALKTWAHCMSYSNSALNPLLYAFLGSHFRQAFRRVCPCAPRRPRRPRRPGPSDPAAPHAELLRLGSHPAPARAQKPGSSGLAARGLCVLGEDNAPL
Gonadotropin-releasing hormone receptor (Homo sapiens), sequence (P30968 whole entry, looked up): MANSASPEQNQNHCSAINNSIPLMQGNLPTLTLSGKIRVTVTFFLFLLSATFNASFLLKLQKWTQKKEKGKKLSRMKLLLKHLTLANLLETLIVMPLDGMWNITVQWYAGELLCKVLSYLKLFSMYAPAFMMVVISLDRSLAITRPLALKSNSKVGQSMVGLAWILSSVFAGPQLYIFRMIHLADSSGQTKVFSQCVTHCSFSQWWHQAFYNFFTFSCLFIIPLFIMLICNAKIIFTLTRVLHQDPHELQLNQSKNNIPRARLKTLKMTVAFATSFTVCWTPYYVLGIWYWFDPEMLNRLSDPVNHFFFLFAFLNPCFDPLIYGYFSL
5-hydroxytryptamine receptor 2A (Homo sapiens), sequence (P28223 whole entry, looked up): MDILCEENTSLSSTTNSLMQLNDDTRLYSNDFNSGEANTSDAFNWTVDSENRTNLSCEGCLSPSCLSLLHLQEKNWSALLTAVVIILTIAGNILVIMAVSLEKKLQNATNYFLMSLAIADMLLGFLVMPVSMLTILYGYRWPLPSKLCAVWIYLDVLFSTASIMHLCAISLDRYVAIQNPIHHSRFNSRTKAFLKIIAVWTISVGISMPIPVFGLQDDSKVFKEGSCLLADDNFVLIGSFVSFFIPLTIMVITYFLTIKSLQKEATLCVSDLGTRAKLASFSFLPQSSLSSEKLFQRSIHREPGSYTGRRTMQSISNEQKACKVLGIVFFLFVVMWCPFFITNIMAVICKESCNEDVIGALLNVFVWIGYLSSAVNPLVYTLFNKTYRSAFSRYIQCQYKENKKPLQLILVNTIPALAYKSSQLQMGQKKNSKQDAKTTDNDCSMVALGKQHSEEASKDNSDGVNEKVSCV

On to `CC(=O)Nc1ccc(S(=O)(=O)Cl)cc1`, for which the Potency result in [1], in [2], in experiment [3], in experiment [4], in [5] and in experiment [6] was “inactive” throughout. Further, the Potency result in [7], in [8], in experiment [9], in [10], in experiment [11] and in experiment [12] was “inactive” each time. Further, the Potency entry in [13], in [14], in experiment [15], in experiment [16], in experiment [17] and in experiment [18] was “inactive” throughout.

As to `COc1ccc(CCO)cc1`, the Potency entry in experiment [1], in experiment [2], in [3], in experiment [4], in experiment [5] and in experiment [6] was “inactive” throughout. The Potency result in experiment [7], in experiment [8], in [9], in experiment [10], in experiment [11] and in experiment [12] was “inactive” each time. Further, the Potency entry in [13], in experiment [14], in experiment [15], in experiment [16], in experiment [17] and in experiment [18] was “inactive” throughout.

As for `CC1(C)C(=O)N(Cl)C(=O)N1Br`, the Potency entry in [1], in experiment [2], in experiment [3], in experiment [4], in experiment [5] and in [6] was “inactive” each time. The Potency result in [7], in [8], in [9], in [10], in experiment [11] and in experiment [12] was “inactive” throughout. Also, the Potency entry in experiment [13], in [14], in experiment [15], in experiment [16], in [17] and in [18] was “inactive” throughout.

For `Nc1cccc(O)c1`, the Potency entry in [1], in experiment [2], in experiment [3], in experiment [4], in [5] and in experiment [6] was “inactive” in each case. For the same compound, the Potency entry in experiment [7], in [8], in experiment [9], in experiment [10], in experiment [11] and in experiment [12] was “inactive” each time. The Potency result in experiment [13], in experiment [14], in experiment [15], in experiment [16], in [17] and in [18] was “inactive” each time.

On to `CCCCCCCCCCC=O`, for which the Potency entry in experiment [1], in experiment [2], in [3], in experiment [4], in experiment [5] and in experiment [6] was “inactive” each time. Besides, the Potency result in [7], in experiment [8], in experiment [9], in experiment [10], in experiment [11] and in experiment [12] was “inactive” each time. The Potency result in experiment [13], in [14], in experiment [15], in experiment [16], in experiment [17] and in experiment [18] was “inactive” throughout.

`COc1ccc(OC)c(Cl)c1`: the Potency entry in [1], in experiment [2], in experiment [3], in [4], in experiment [5] and in [6] was “inactive” in each case. Besides, the Potency entry in [7], in experiment [8], in experiment [9], in experiment [10], in experiment [11] and in experiment [12] was “inactive” each time. Further, the Potency entry in [13], in [14], in experiment [15], in [16], in experiment [17] and in experiment [18] was “inactive” each time.

Turning to `CCCCCCCC/C=C\CCCCCCCCO`, the Potency entry in experiment [1], in [2], in experiment [3], in experiment [4], in experiment [5] and in [6] was “inactive” each time. Besides, the Potency entry in experiment [7], in [8], in experiment [9], in [10], in experiment [11] and in experiment [12] was “inactive” each time. Besides, the Potency result in [13], in [14], in experiment [17] and in experiment [18] was “inactive” throughout. Moreover, the Potency in experiment [15] was 54.4 µM (active).
